In PubChem BioAssay AID1159580 (chemical genetic matrix, 2015):
In all, about 5,500 compounds went through this assay and about 2,000 (36%) were called active. Inconclusive results (about 18%) are left out. No stated cut-off is given here; in the data, active means normalized growth mostly below about 0.91 (no sharp cut-off); inconclusive means no clear call, values can overlap the other calls; inactive means mostly above about 0.92. The list shows a part of the results.

Assay: chemical genetic growth profiling, strain panel (AID 1159580);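 further: tested at 20 µM; growth read once vehicle control cultures reached saturation at 30 °C; 1 = growth at the plate median or of vehicle wells; lower values mean less growth of the strain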
Conditions: growth OD
[1] = S. cerevisiae deletion strains, locus YAL013W, strain DEP1, hits give low values
[2] = S. cerevisiae deletion strains, locus YBR229C, strain ROT2, hits give low values
[3] = S. cerevisiae deletion strains, locus YCL061C, strain MRC1, hits give low values
[4] = S. cerevisiae deletion strains, locus YDL101C, strain DUN1, hits give low values
[5] = S. cerevisiae deletion strains, locus YDR150W, strain NUM1, hits give low values
[6] = S. cerevisiae deletion strains, locus YEL061C, strain CIN8, hits give low values
[7] = S. cerevisiae deletion strains, locus YGR078C, strain PAC10, hits give low values
[8] = S. cerevisiae deletion strains, locus YHR030C, strain SLT2, hits give low values
[9] = S. cerevisiae deletion strains, locus YHR087W, strain rtc3, hits give low values
[10] = S. cerevisiae deletion strains, locus YJL187C, strain SWE1, hits give low values
[11] = S. cerevisiae deletion strains, locus YJR043C, strain POL32, hits give low values
[12] = S. cerevisiae deletion strains, locus YJR075W, strain HOC1, hits give low values
[13] = S. cerevisiae deletion strains, locus YKL190W, strain CNB1, hits give low values
[14] = S. cerevisiae deletion strains, locus YLR039C, strain RIC1, hits give low values
[15] = S. cerevisiae deletion strains, locus YLR058C, strain SHM2 (second series), hits give low values
[16] = S. cerevisiae deletion strains, locus YLR085C, strain ARP6, hits give low values
[17] = S. cerevisiae deletion strains, locus YLR262C, strain YPT6, hits give low values
[18] = S. cerevisiae deletion strains, locus YML094W, strain GIM5, hits give low values
[19] = S. cerevisiae deletion strains, locus YMR219W, strain ESC1, hits give low values
[20] = S. cerevisiae deletion strains, locus YMR263W, strain SAP30, hits give low values
[21] = S. cerevisiae deletion strains, locus YMR307W, strain GAS1, hits give low values
[22] = S. cerevisiae deletion strains, locus YNL153C, strain GIM3, hits give low values
[23] = S. cerevisiae deletion strains, locus YNL298W, strain CLA4 (second series), hits give low values
[24] = S. cerevisiae deletion strains, locus YNL322C, strain KRE1, hits give low values
[25] = S. cerevisiae deletion strains, locus YNR030W, strain Alg12, hits give low values
[26] = S. cerevisiae deletion strains, locus YPL055C, strain LGE1, hits give low values
[27] = S. cerevisiae deletion strains, locus YPL241C, strain CIN2, hits give low values
[28] = S. cerevisiae deletion strains, locus YPR135W, strain CTF4, hits give low values

Measured: normalized growth

O=C1CCC(=O)N1CNc1ccccc1OC(F)(F)F
inactive: [1] 0.968 | [2] 0.994 | [3] 1.01 | [4] 0.963 | S. cerevisiae deletion strains, locus YDL134C, strain PPH21, hits give low values 0.999 | [5] 1.02 | [6] 0.984 | [7] 0.996 | S. cerevisiae deletion strains, locus YGR229C, strain SMI1, hits give low values 0.998 | [8] 1.04 | [9] 0.989 | [10] 1 | [11] 1 | [12] 0.997 | [13] 0.999 | [14] 0.991 | [15] 0.992 | [16] 1.02 | [17] 1.05 | [18] 1.02 | [19] 0.993 | [20] 1.03 | [21] 1.2 | S. cerevisiae deletion strains, locus YNL128W, strain TEP1, hits give low values 0.993 | [22] 1.01 | [23] 0.971 | [24] 0.983 | [25] 1 | [26] 1.07 | [27] 1.02 | [28] 0.92

Cc1cccc(NCN2C(=O)CCC2=O)n1
active: [14] 0.643 | [17] 0.572
inactive: [1] 0.968 | [2] 0.996 | [4] 0.956 | [5] 0.959 | [6] 0.982 | [7] 0.965 | [8] 0.821 | [9] 1.06 | [11] 0.972 | [12] 0.987 | [15] 0.97 | [16] 0.95 | [18] 0.932 | [19] 0.992 | [20] 1.01 | [21] 1.22 | [22] 0.98 | [23] 0.938 | [24] 0.983 | [25] 0.977 | [26] 1 | [27] 0.96 | [28] 0.978

Cc1cccc(N2C(=O)C3C4C=CC(C4)C3C2=O)n1 (centres undefined)
inactive: [1] 0.994 | [2] 0.993 | [3] 0.985 | [4] 0.989 | [5] 0.987 | [6] 0.987 | [7] 1.01 | [8] 0.999 | [9] 0.971 | [10] 0.995 | [11] 1.01 | [12] 0.989 | [13] 0.991 | [14] 0.977 | [15] 0.992 | [16] 0.987 | [17] 0.998 | [18] 0.983 | [19] 0.992 | [20] 0.987 | [22] 1 | [23] 1.01 | [24] 1.01 | [25] 1 | [26] 0.991 | [27] 1.01 | [28] 1.03 | S. cerevisiae strains, strain wild type, hits give low values 0.999
